Only some compounds are listed: those with a hit (about 9.3% of all), similar ones and a draw of the others.
NPC1 prom act – activates the NPC1 promoter; Huh7 NPC1 promoter luciferase reporter, 24 h; Potency, µM (highest dose often 9.22 µM), for the others: at the highest dose activation, hits mostly activators; hit rate 2.4% among 320,000; further: % of control where 0% means no effect; nearly all actives have a fitted effect of over 60% in size
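Cells: Huh7 expressing luciferase under the NPC1 promoter, 1500/well. Seeded 2 h, compound added, incubated 24 h at 37 °C. Luciferase reagent, 10 min ambient, then luminescence.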
Rab9 prom act – activates the Rab9 promoter; Huh7 Rab9 promoter-luciferase reporter, luminescence, 24 h; Potency, µM (series often up to 9.22 µM), for the others: at the top dose activation, negative = inhibition, most hits filed as activators; hit rate 2.8% among 320,000; further: % of control where 0% means no effect; nearly all actives have a fitted effect of over 60% in size
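Luminescence read-out: Huh7 cells stably expressing Rab9-luciferase, treated 24 h with compound at 37 °C, then lysed with luciferase reagent for 10 min at ambient before reading.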
FLuc counter – inhibits or activates purified firefly luciferase, miR-21 counter-screen; hit rate 6.9% among 360,000; AID 588342; P08659; purified FLuc, Km substrates, luminescence inhibition; Potency, µM (titrated, usually from 57.5 µM), inactives show at the top dose activity change, negative = inhibition, usual class: inhibitors;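 further: plate controls were vehicle for no effect and reference inhibitor for full effect; nearly all actives have a fitted effect of over 55% in size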
Target sequence (P08659 whole entry, looked up): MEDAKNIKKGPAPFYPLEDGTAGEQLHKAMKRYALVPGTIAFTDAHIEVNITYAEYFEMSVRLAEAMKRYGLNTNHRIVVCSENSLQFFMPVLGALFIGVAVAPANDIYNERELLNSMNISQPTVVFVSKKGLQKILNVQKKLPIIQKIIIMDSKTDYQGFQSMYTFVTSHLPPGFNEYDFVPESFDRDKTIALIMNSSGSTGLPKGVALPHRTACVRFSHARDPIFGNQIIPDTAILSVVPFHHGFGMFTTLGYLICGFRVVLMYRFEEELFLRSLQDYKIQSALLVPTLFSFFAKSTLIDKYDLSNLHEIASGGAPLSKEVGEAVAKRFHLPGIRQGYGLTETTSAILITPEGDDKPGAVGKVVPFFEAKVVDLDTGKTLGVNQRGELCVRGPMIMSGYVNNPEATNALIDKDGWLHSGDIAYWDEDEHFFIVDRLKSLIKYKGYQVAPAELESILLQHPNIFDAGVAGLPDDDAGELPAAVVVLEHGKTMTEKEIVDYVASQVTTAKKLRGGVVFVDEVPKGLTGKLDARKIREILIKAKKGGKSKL
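Biochemical qHTS of compounds, final roughly 60 µM downward over six points, against 10 nM purified firefly luciferase using Km concentrations of substrates (10 uM D-luciferin, 10 uM ATP) in Tris acetate pH 7.5 buffer; luminescence output.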
ELG1 genotoxic – inducers of genotoxicity in HEK293T ELG1-luciferase cells; HEK293T ELG1-luciferase reporter, luminescence, 16 h; Potency, µM (doses to about 46 µM), for the others: at the highest dose activity change, positive = activation, actives largely listed as activators; hit rate 1.3% among 330,000; further: % of control where 0% means no effect; nearly all actives have a fitted effect of over 60% in size
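16 hr compound incubation (37 °C, 5% CO2) of HEK293T cells carrying luciferase-tagged ELG1; luciferase then measured by ONE-Glo luminescence after 30 min at RT.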
ELG1 DNA repair – inhibitors of ELG1-dependent DNA repair in HEK293T cells. HEK293T ELG1-luciferase reporter, luminescence, 16 h; DNA damage induced by 5-fluorouridine. Potency, µM (top dose mostly 46.1 µM), for the others: at the highest dose activity change, negative = inhibition, most hits filed as inhibitors. hit rate 2.3% among 330,000. AID 504467; further: on the % scale 0 is the no-effect control and ±100 the full control effect; nearly all actives have a fitted effect of over 55% in size
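In this reporter screen, reduction of luminescence relative to DMSO vehicle indicated activity. Compounds and 5-fluorouridine were added together to 2,000 cells per well, incubated for 16 hr at 37 °C, then developed with ONE-Glo.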
SMN2 splice enh – SMN2 splice variant enhancement; hit rate 2.8% among 210,000; Potency, µM (series often up to 46.1 µM), for inactives: at the top dose activity change, positive = activation, actives largely listed as activators; HEK293 SMN2-luciferase splicing reporter, luminescence, 30-36 h; further: % of control where 0% means no effect; nearly all actives have a fitted effect of over 55% in size
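HEK293 cells carry an SMN2 minigene-luciferase reporter in which exon 7 inclusion puts luciferase in frame. Cells were seeded at 2000 cells/well, attached for 10-12 hours, then exposed to compounds for 30-36 hours at 37C before ONE-Glo luminescence.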
* hit, by the source's call; [ ] = dose if it differs, or a comment. The call rests on the fitted dose curve; in most records, active means well fitted curve in the direction sought with a large enough effect; inconclusive means small, poorly fitted or top-dose-only effect, or another doubt; inactive means no such curve, though single readings can be large; an effect the other way counts as inactive or inconclusive. Potency means the concentration at half of the fitted maximal effect.

Results for Cc1cc(C(=O)OCC(=O)Nc2ccc(F)cc2F)c(C)n1C1CC1 ?
NPC1 prom act: 14%; Rab9 prom act: -1%; FLuc counter: -9%; ELG1 genotoxic: 3%; ELG1 DNA repair: -10%

How did N#Cc1cccc(NC(=O)c2sc3nc4c(cc3c2N)N2CCC4CC2)c1 do in these assays?
FLuc counter: 12µM*

Results for N#Cc1cc(F)c(N2CCNCC2)cc1Cl ?
NPC1 prom act: -3%; Rab9 prom act: 10%; FLuc counter: 2%[2.3 µM]; ELG1 genotoxic: -1%; ELG1 DNA repair: -3%; SMN2 splice enh: 12%

What do the screens show for `COC(=O)C1=C(c2ccccc2OCc2ccccc2)C[C@@H]2CC[C@H]1N2C(=O)NCCc1ccc(F)cc1`?
NPC1 prom act: -3%; Rab9 prom act: -4%; FLuc counter: 2%; ELG1 genotoxic: -8%; ELG1 DNA repair: 21µM*

What do the screens show for `Cc1ccc2c(Cl)cc(Cl)c(OCC(=O)N(C(C)C)C(C)C)c2n1`?
NPC1 prom act: -4%; Rab9 prom act: 6%; FLuc counter: -1%; ELG1 genotoxic: -12%; ELG1 DNA repair: 26µM*; SMN2 splice enh: -1%

What do the screens show for `CN1C2CCC1CC(C(=O)OC(CO)c1ccccc1)C2` (stereo not given)?
SMN2 splice enh: -1%

How did COc1ccc(C)cc1NC(=O)c1c(C)nn(Cc2ccccc2)c1Cl do in these assays?
NPC1 prom act: -1%; Rab9 prom act: -3%; FLuc counter: -16%; ELG1 genotoxic: -7%; ELG1 DNA repair: 15µM*; SMN2 splice enh: -9%

Results for Cc1ccc(NC(=O)OC(C)CNC(=O)Oc2cccc(C)c2)cc1 (stereo not given) ?
NPC1 prom act: 16%; Rab9 prom act: 25%; FLuc counter: 24µM*; ELG1 genotoxic: -12%; ELG1 DNA repair: inconclusive; SMN2 splice enh: -3%

How did Nc1c(Br)cc([N+](=O)[O-])cc1[N+](=O)[O-] do in these assays?
NPC1 prom act: 0%; Rab9 prom act: -1%; FLuc counter: 3%; ELG1 genotoxic: 1%; ELG1 DNA repair: 8%; SMN2 splice enh: -5%

How did C[C@]12CCC(=O)C=C1CC[C@@H]1[C@@H]2CC[C@@]2(C)[C@H]1CC[C@]2(C)O do in these assays?
NPC1 prom act: -3%; Rab9 prom act: -6%; FLuc counter: 0%; SMN2 splice enh: 0%

Results for N=C1c2ccccc2CN1CC(=O)c1ccccc1 ?
NPC1 prom act: 6%; Rab9 prom act: inconclusive; FLuc counter: 15µM*; ELG1 genotoxic: inconclusive; ELG1 DNA repair: inconclusive; SMN2 splice enh: 11µM*

What do the screens show for `COC(=O)C(O)(c1ccc(NC(=O)c2cccs2)cc1)C(F)(F)F` (stereo not given)?
NPC1 prom act: 26%; Rab9 prom act: inconclusive; FLuc counter: 15µM*; ELG1 genotoxic: 17%; ELG1 DNA repair: inconclusive

How did O=C(Nc1cccc(Cl)c1)OC1CN2CCC1CC2 (stereo not given) do in these assays?
NPC1 prom act: 19%; Rab9 prom act: 18%; FLuc counter: 13µM*; ELG1 genotoxic: -14%; ELG1 DNA repair: inconclusive

How did O=c1[nH]c(O)c(N=Nc2ccc3c(c2)OCCO3)c(=O)[nH]1 do in these assays?
NPC1 prom act: 26%; Rab9 prom act: 25%; FLuc counter: 1.5µM*; ELG1 genotoxic: inconclusive; ELG1 DNA repair: inconclusive; SMN2 splice enh: -88%

How did C=C(CC1(C(C)NP(=O)(c2ccccc2)c2ccccc2)CC1)c1ccccc1 (stereo not given) do in these assays?
SMN2 splice enh: -5%

What do the screens show for `C[C@H]1[C@H](OC(=O)CCC(=O)NCc2ccc(C(=O)O)cc2)O[C@@H]2O[C@@]3(C)CC[C@H]4[C@H](C)CC[C@@H]1C24OO3`?
NPC1 prom act: -26%; Rab9 prom act: -22%; FLuc counter: -3%; ELG1 genotoxic: -5%; ELG1 DNA repair: inconclusive

How did COC(=O)C1=CO[C@@H](C)[C@@H]2CN3CC[C@@]4(C(=O)Nc5ccccc54)[C@@H]3C[C@H]12 do in these assays?
NPC1 prom act: -6%; Rab9 prom act: -6%; FLuc counter: -1%; ELG1 genotoxic: -2%; ELG1 DNA repair: 1%; SMN2 splice enh: -3%

Results for CCOC(=O)Cc1csc(NC(=O)c2c(O)c3ccccc3n(CCC(C)C)c2=O)n1 ?
NPC1 prom act: -8%; Rab9 prom act: -18%; FLuc counter: -1%; ELG1 genotoxic: -7%; ELG1 DNA repair: inconclusive

How did COc1cccc(N=Nc2c(O)[nH]c(=S)[nH]c2=O)c1 do in these assays?
NPC1 prom act: 21%; Rab9 prom act: inconclusive; FLuc counter: 13µM*; ELG1 genotoxic: inconclusive; ELG1 DNA repair: inconclusive

How did COc1cc2c(cc1OC)[C@@H]1C(=O)c3ccc(OC)c(CC=C(C)C)c3OC1CO2 (stereo not given in full) do in these assays?
SMN2 splice enh: -55%

What do the screens show for `COc1ccccc1-n1c(-c2ccc(C)cc2)nc2ccccc2c1=O`?
NPC1 prom act: -3%; Rab9 prom act: -1%; FLuc counter: 13µM*; ELG1 genotoxic: 14%; ELG1 DNA repair: 2%

What do the screens show for `CC1=NN(c2ccccc2)C(=O)C1/C=C1/C(=O)NC(=O)N(c2cccc(C)c2)C1=O` (stereo not given)?
NPC1 prom act: -1%; Rab9 prom act: -6%; FLuc counter: 13µM*; ELG1 genotoxic: -4%; ELG1 DNA repair: 24%; SMN2 splice enh: -11%

How did Cc1cc(/C=C2/C(=O)NC(=O)N(C)C2=O)c(C)n1-c1ccccc1 do in these assays?
NPC1 prom act: -1%; Rab9 prom act: -3%; FLuc counter: 1.1µM*; ELG1 genotoxic: -1%; ELG1 DNA repair: -11%; SMN2 splice enh: -4%

Results for c1ccc2c(c1)[nH]c1cnccc12 ?
NPC1 prom act: 1%; Rab9 prom act: -4%; FLuc counter: -8%; ELG1 genotoxic: 1%; ELG1 DNA repair: inconclusive; SMN2 splice enh: -38%

Results for O=c1[nH]c(=S)[nH]c(O)c1N=Nc1ccc2c(c1)OCO2 ?
NPC1 prom act: inconclusive; Rab9 prom act: 2.8µM*; FLuc counter: 4.8µM*; ELG1 genotoxic: inconclusive; ELG1 DNA repair: inconclusive; SMN2 splice enh: 18%

What do the screens show for `CN(CCOc1ccc(C=C2C(=O)NC(=O)NC2=O)cc1)c1ccccn1`?
NPC1 prom act: -1%; Rab9 prom act: -4%; FLuc counter: inconclusive; ELG1 genotoxic: 15%; ELG1 DNA repair: inconclusive; SMN2 splice enh: 4%
